Measured values taken from PubChem BioAssay AID1347421 (Sanford-Burnham Center for Chemical Genomics, 2020).
The full ranking holds about 1,500 compounds; the median of “activity” is about 2, and the lowest 2% start at about -18. Shown is part of a subset that was picked to be rich in the lowest values. Active and inactive are the calls of the source.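 Rule for the calls: active = inhibition of at least 40% at 10 µM; inconclusive = no clear call, values can overlap the other calls; inactive = the rest.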

Molecular target: Sulfhydryl oxidase 1 (Homo sapiens) (UniProt O00391)
Assay: QSOX1 enzyme inhibitors, confirmation, biochemical, ROS-Glo luminescence, single concentration (AID 1347421);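 note: 0% = DMSO wells with enzyme and 100% = wells lacking QSOX1 enzyme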
Settings: recombinant hQSOX1, RNase A substrate, ROS-Glo H2O2 luminescence; at 10 µM

Chain of Sulfhydryl oxidase 1 (Homo sapiens) (O00391 whole entry, looked up): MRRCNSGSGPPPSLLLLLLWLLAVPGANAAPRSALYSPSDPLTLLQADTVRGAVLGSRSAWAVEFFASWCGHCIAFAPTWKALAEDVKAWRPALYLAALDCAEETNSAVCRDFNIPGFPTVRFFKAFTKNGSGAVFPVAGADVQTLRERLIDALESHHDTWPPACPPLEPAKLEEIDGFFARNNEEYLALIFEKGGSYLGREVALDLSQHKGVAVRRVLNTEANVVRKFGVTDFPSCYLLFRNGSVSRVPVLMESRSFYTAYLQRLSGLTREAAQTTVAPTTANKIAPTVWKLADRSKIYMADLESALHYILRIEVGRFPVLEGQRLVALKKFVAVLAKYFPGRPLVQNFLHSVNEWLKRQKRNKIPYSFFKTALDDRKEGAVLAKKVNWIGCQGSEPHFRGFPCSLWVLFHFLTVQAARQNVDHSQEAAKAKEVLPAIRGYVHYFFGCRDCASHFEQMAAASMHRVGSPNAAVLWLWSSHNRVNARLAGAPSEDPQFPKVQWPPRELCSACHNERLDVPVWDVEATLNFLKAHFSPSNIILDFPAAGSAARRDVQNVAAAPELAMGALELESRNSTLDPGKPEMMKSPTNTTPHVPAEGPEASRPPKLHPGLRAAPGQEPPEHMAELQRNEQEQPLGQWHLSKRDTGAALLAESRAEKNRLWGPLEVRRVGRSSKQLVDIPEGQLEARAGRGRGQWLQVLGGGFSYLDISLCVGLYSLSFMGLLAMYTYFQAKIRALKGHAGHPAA

Compound	activity
O=C(NCc1ccc2c(c1)OCO2)C1CCC(=O)N(CCc2cccc(F)c2)C1 (stereo unspecified)	-2% (inactive)
c1ccc(Cc2nn3c(-c4ccco4)nnc3s2)cc1	-5.1% (inactive)
O=C(c1cc2ccccc2oc1=O)N1CCOC(CC2CCCCC2)C1 (stereo unspecified)	0.4%
COc1ccccc1Oc1ncccc1CNCC1CCOC1 (stereo unspecified)	2.6%
COc1ccc(C(=O)C2CCCN(Cc3ccc4cc(F)ccc4n3)C2)cc1OC (stereo unspecified)	1.1%
COc1ccc(F)c(CN2CCCC3(CCN(S(=O)(=O)N(C)C)C3)C2=O)c1 (stereo unspecified)	0.3%
O=C(Nc1ccccc1)N1CCN(c2nsc3ccccc23)CC1	-22.1% (inactive)
Fc1ccc(C2(c3noc(-c4cn[nH]c4)n3)CCOC2)cc1 (stereo unspecified)	2.1%
COc1ccc(S(=O)(=O)N2CCCC(C(=O)NC3CC3)C2)cc1OC (stereo unspecified)	-18.9% (inactive)
COc1cccc(CC2CN(C3CCSCC3)CCO2)c1 (stereo unspecified)	10.9%
C=CCC1(CC=C)CCCN1C(=O)c1cn(CC2COc3ccccc3O2)nn1 (stereo unspecified)	-0.3% (inactive)
CN(C)CCC1CN(Cc2cnc(-c3ccccc3)s2)CCO1 (stereo unspecified)	-0.6% (inactive)
Cc1noc(C)c1CC(=O)N1CCCC(CCC(=O)N(C)CCc2ccccn2)C1 (stereo unspecified)	5.3%
NCc1ccccc1SC1=[C+]C=C[C+]=C1CN1CCOCC1	-11.3% (inactive)
CN(CCc1ccccn1)c1ncccc1CNC1CSCCSC1	-4% (inactive)
CN1CCN(C(=O)CCC2CCCN(C(=O)Cc3ccc4c(c3)OCO4)C2)CC1 (stereo unspecified)	0.8%
Cc1oc(-c2cccs2)nc1CN(C)C(C)c1cccs1 (stereo unspecified)	2.7%
O=C(C1CCCO1)N1CCc2[nH]nc(-c3ccc(C(F)(F)F)cc3)c2C1 (stereo unspecified)	-2.9% (inactive)
O=C1CN(c2nc3nonc3nc2NC2CCCC2)CCN1C1CCCC1	-1.2% (inactive)

Compound	activity
CC(C)Oc1cccc(NC(=O)c2ccccc2Cl)c1	-28.9% (inactive)
COc1ccccc1C(=O)C1CCCN(Cc2ccc(OCCO)cc2)C1 (stereo unspecified)	1.5%
Cc1cccc(N2CCN(CC(=O)Nc3ccc(S(N)(=O)=O)cc3)CC2)c1C	-11.2% (inactive)
CCOc1ccc(Cl)cc1S(=O)(=O)NC(C)C	3.5%
COCCN1CCCC(O)(CN2CCCCCC2)C1=O (stereo unspecified)	10.4%
CC(C)Cc1ccc(CN2CCCC(NC3CCN(C)CC3)C2)cc1 (stereo unspecified)	-2.5% (inactive)
Cc1ccc(S(=O)(=O)NC2CCCCC2)cc1C(N)=O	-20.3% (inactive)
Cc1cccc(S(=O)(=O)NCC2CCN(c3cnn(C)c(=O)c3)C2)c1 (stereo unspecified)	5.8%
CCN1CCCC1CN(CC1CCN(CCOC)CC1)C(=O)CCc1ccc(=O)[nH]n1 (stereo unspecified)	6.9%
Fc1ccccc1-c1noc2c1CN(Cc1ccc3c(c1)OCCO3)CC2	-4.5% (inactive)
COC(=O)C1CCCCN1C(=O)c1ccc2oc(C(C)C)nc2c1 (stereo unspecified)	4.4%
O=C(CCc1ccncc1)N1CCOC(Cc2ccccc2Cl)C1 (stereo unspecified)	3.1%
CCOC(=O)c1cccc(CSc2n[nH]c(N)n2)c1	-1.9% (inactive)
COc1ccc(CNCCc2scnc2C)cc1OCC(O)CN(C)C(C)C (stereo unspecified)	7.8%
O=C1CCC(C(=O)N2CCC(Oc3cccc(F)c3)CC2)CN1CCc1ccccn1 (stereo unspecified)	0.7%
CN(C)CCC1CN(C(=O)CSc2ccccc2)CCO1 (stereo unspecified)	4.2%
CS(=O)(=O)N(CC(=O)N1CCCC1)Cc1ccc(F)cc1	-19.7% (inactive)
Cc1ccc(NC(=O)c2cc(C)c(C)o2)cc1C	-0.4% (inactive)
COc1cc(CNCc2ccc(F)cc2)ccc1OCC(O)CN1CCOCC1 (stereo unspecified)	2.4%

Compound	activity
NC(=O)C1(N2CCCCC2)CCN(C(=O)C2CCC(=O)N(C3CCCC3)C2)CC1 (stereo unspecified)	5.6%
COc1cccc(-c2n[nH]c3c2CN(CCc2ccccc2)CC3)c1	5.1%
NC(=O)C1CCCN(Cc2cn(-c3ccccc3)nc2-c2ccc3c(c2)OCO3)C1 (stereo unspecified)	-1.5% (inactive)
CN(Cc1cccs1)C(=O)c1ccc(OC2CCN(S(C)(=O)=O)CC2)c(Cl)c1	12.2%
Cc1occc1C(=O)Nc1ccc([N+](=O)[O-])cn1	17.1%
CSc1ncc(CN2CCCC(CO)(CCOc3ccccc3)C2)cn1 (stereo unspecified)	10.5%
O=C(CN1CCCCCC1)Nc1ccc(Cl)cc1	-10% (inactive)
COc1ccc(C2CC(=O)c3cn[nH]c3C2)cc1 (stereo unspecified)	-17.7% (inactive)
CCOC(=O)c1nc(-c2ccc(F)cc2)no1	-21.6% (inactive)
c1ccc(CCCc2nn3c(-c4cccnc4)nnc3s2)cc1	3%
CN(C)S(=O)(=O)c1cccc(S(C)(=O)=O)c1	8.2%
CCN(CC)C(=O)NCc1ccc2c(c1)OCO2	-18.4% (inactive)
O=C1N(CC2CCCCC2)CCCC1(O)CN1CCCOCC1 (stereo unspecified)	4.1%
CCn1c(C2CCCO2)nc2ccccc21 (stereo unspecified)	-18.1% (inactive)
CCN(CC)C(=O)NCc1ccccn1	-15.1% (inactive)
FC(F)(F)c1cc(-c2ccco2)nc(N2CCCCC2)n1	-20.8% (inactive)
O=C(NC(=O)N1CCCC1)c1ccc(Cl)cc1	-2.8% (inactive)
COC(=O)c1ccc(-c2noc(CN(C)CC3Cc4ccccc4O3)n2)cc1 (stereo unspecified)	5.4%
